# Bioassay records (PubChem BioAssay)
# NS1 inh = qHTS Assay for Inhibitors of Influenza NS1 Protein Function | hit rate 0.4% among 270,000 | AID 2326, 2010 | Potency, µM (top dose mostly 46.1 µM); calls by dose curve; further: actives are rising curves; nearly all actives have a fitted effect of over 50% in size
#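 Recovery from NS1-induced slow growth read by OD600 in budding yeast switched to galactose assay medium (pH 6.0, -URA) at 1:100 dilution. Compound 23 nl per well; the matching strain lacking NS1 serves as control.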
# FBPA Giardia inh = qHTS Assay for Inhibitors of Fructose-1,6-bisphosphate Aldolase from Giardia Lamblia | Potency, µM (series often up to 59.6 µM), hits mostly inhibitors | purified Giardia FBPA | AID 2451, 2010 | A8B2U2 | hit rate 0.71% among 290,000; further: nearly all actives have a fitted effect of over 55% in size
# Target sequence (A8B2U2 whole entry, looked up): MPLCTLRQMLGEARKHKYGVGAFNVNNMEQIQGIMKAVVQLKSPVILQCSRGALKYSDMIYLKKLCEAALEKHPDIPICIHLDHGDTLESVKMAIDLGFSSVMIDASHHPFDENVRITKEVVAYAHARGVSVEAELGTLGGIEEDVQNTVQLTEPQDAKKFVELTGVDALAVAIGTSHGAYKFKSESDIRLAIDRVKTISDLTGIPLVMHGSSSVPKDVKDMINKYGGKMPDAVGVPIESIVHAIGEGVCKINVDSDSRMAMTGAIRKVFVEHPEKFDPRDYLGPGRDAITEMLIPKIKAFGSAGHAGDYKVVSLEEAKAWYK
#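 40 nM FBPA preincubated 10 min at RT with compound (up to 57.5 uM final), then substrate plus GAPDH/TPI/NAD/arsenate coupling and diaphorase/resazurin added. Fluorescence read after 20 min at RT, 525/598 nm.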
# Cycloheximide cs = Cycloheximide Counterscreen for Small Molecule Inhibitors of Shiga Toxin; cell reporter, cycloheximide protein synthesis inhibition counterscreen; max response, %; hit rate 12% among 300,000; in the data active means max response mostly above about 13%, no sharp cut-off; inactive means mostly below about 14%; further: read at 38.3 µM for the half of the compounds with a filed dose
# Pf growth 96h = Primary qHTS for delayed death inhibitors of the malarial parasite plastid, 96 hour incubation; P. falciparum luciferase reporter growth, 96 h; Potency, µM (highest dose often 28.7 µM), usual class: inhibitors; hit rate 6.9% among 320,000; AID 504834, 2011
#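 Two-generation exposure (96 h) targets delayed-death phenotype. Reporter parasites carrying integrated firefly luciferase, in red cells at 2% hematocrit and 0.05% parasitemia final, kept at 37 C, 5% CO2; luminescence loss indicates inhibition.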
# Shiga toxin inh = A qHTS for Small Molecule Inhibitors of Shiga Toxin; AID 2315, 2010; inhibition, % at 38.7 µM; hit rate 9.2% among 290,000; Vero cells, Shiga toxin protein synthesis inhibition reporter; in the data active means inhibition mostly above about 28%, no sharp cut-off; inactive means mostly below about 43%
# Pf growth 48h = Primary qHTS for delayed death inhibitors of the malarial parasite plastid, 48 hour incubation; P. falciparum luciferase growth in erythrocytes, 48 h; hit rate 5.9% among 310,000; Potency, µM (highest dose often 28.7 µM), most hits filed as inhibitors; AID 504832, 2011
#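 Growth was read as firefly luciferase luminescence after a 48 h, 37 C, 5% CO2 exposure of compounds to reporter-bearing P. falciparum cultures (0.1% parasitemia, 2% hematocrit final) in Albumax-supplemented RPMI 1640.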
# Numbers stand for hits; i = inactive; ? = inconclusive; nt = no result given; [ ] = another dose, or the depositor's remark. Sampled rows, rich in hits. Any-hit rate of the full collection: about 21%. Unless noted, the call rests on the fitted dose curve; in most records, active means well fitted curve in the direction sought with a large enough effect; inconclusive means small, poorly fitted or top-dose-only effect, or another doubt; inactive means no such curve, though single readings can be large; an effect the other way counts as inactive or inconclusive.
SMILES,NS1 inh,FBPA Giardia inh,Cycloheximide cs,Pf growth 96h,Shiga toxin inh,Pf growth 48h
Cc1ccc(/C=C/C(=O)Nc2ccc(Oc3ccccc3)cc2)o1,i,i,26,?,i,i
c1ccc(-c2cn(C[C@H]3CC[C@H](Cn4cc(-c5ccccn5)nn4)O3)nn2)nc1,i,i,i,i,i,?
CCCCC(CC)C(=O)Nc1ncc([N+](=O)[O-])s1 (stereo not given),i,i,i,i,i,i
CC(=O)c1cnc(Nc2cccc(Cl)c2Cl)s1,i,i,37,i,81,i
COC(=O)c1cccc(Nc2ncnc3sccc23)c1,nt,i,i,i,i,i
COc1ccc(NC(=O)COc2coc(CN3CCc4ccccc4C3)cc2=O)cc1,nt,nt,nt,13µM,nt,i
COc1ccccc1NC(=O)c1nn(C)cc1Br,i,i,i,i,i,i
CSCCC(NC(=O)COc1ccccc1)C(=O)N1CC(C)OC(C)C1 (stereo not given),nt,nt,nt,i,nt,i
COc1ccc(C(=O)N/N=C(\C)c2ccc3c(c2)C2C=CCC2C(c2ccccc2)N3)cc1 (stereo not given),i,?,20,i,i,1µM
O=C(c1ccc(NS(=O)(=O)/C=C/c2ccccc2)cc1)N1CCCCC1,nt,nt,nt,i,nt,i
Cc1sc(NC(=O)/C=C/c2ccco2)c(C(=O)O)c1C,i,?,25.4,i,i,?
Cc1ccc(NC(=O)C/C(N)=N/OC(=O)Nc2cccc(Cl)c2)cc1,nt,nt,nt,i,nt,i
CC(=O)N1CCN(c2ccc(NC(=O)c3ccc4ccccc4c3)cc2)CC1,i,nt,26,i,i,i
CCn1c(=O)c2cc(C(=O)NCc3cccs3)sc2c2ccccc21,i,i,i,2.3µM,i,i
O=C(Cn1c(=O)n(CCC(=O)N2CCCCC2)c(=O)c2sccc21)NCc1ccccc1,i,i,i,i,i,i
COc1cc(C)c(CN2CC=C(c3ccc(F)cc3)CC2)cc1C,i,?,i,12µM,nt,i
Cc1ccccc1C(=O)c1cccn1CC(=O)NCc1ccccc1Cl,i,i,22,?,50,i
O=C(Nc1ccc(Cl)cc1N1CCOCC1)C1CCCCC1,i,i,i,i,i,?
CCN(CC)C(=O)c1cnn(-c2ccccc2)c1NC(=O)c1ccco1,i,i,i,i,i,nt
CCc1ccc(S(=O)(=O)/N=C2\C=C(Nc3ccc(O)cc3)C(=O)c3ccccc32)cc1,i,1.4µM,17,?,i,0.74µM
Clc1nc2sccn2c1/C=N/n1cnc2ccccc21,i,i,i,i,i,nt
Cc1nnc(NC(=O)c2cc(-c3ccncc3)nc3c(C)cccc23)s1,i,nt,36,i,32,?
COc1cccc(CNC(=O)CN(C)S(=O)(=O)c2ccc(Br)s2)c1,i,i,22,i,76,i
Cc1ccccc1C(=O)c1cccn1CC(=O)NC1CCCC(C)C1C (stereo not given),i,i,i,i,i,i
O=C(/C=C/c1ccccc1[N+](=O)[O-])Nc1cccnc1,i,i,35.7,i,44.8,i
Cc1ccccc1CS(=O)(=O)c1cnc2ccccc2n1,i,i,i,nt,i,15µM
COc1cccc2c1Oc1cc([N+](=O)[O-])cc(N(C)C(C)=O)c1C=C2,i,i,i,i,i,i
